Source: PubChem (National Center for Advancing Translational Sciences (NCATS))
DT40 TDP1 no CPT = qHTS for Inhibitors of human tyrosyl-DNA phosphodiesterase 1 (TDP1): qHTS in cells in absence of CPT | Potency, µM (highest dose often 46.2 µM), for the others: at the highest dose activity change, negative = growth inhibition, hits mostly inhibitors | AID 686978, 2013 | DT40 Tdp1-/- hTDP1 cells, no CPT, ATP luminescence, 48 h | 420,000 compounds, 15% hits; further: on the % scale 0 is the no-effect control and ±100 the full control effect; nearly all actives have a fitted effect of over 55% in size
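Readout: luminescence from CellTiter-Glo after 30 min in the dark at RT. Cells: DT40 Tdp1-/- with stable hTDP1, 400/well. Exposure: compounds alone, ≥48 hr, 37 °C.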
TGFb inhibitor = inhibitors of TGF-b signaling. HepG2 CAGA-GFP TGF-b/SMAD3 reporter, GFP fluorescence, 18 h; TGF-beta stimulated, 500 pg/mL final. Potency, µM (highest dose often 46.1 µM), for inactives: at the highest dose activity, negative = inhibition, actives largely listed as inhibitors. 410,000 compounds, 1.2% hits. AID 588855; further: on the % scale 0 is the no-effect control and ±100 the full control effect; nearly all actives have a fitted effect of over 65% in size
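HEPG2 CAGA-GFP reporter cells (1000/well, DMEM with 1% FBS) received compounds, then recombinant TGF-beta at 500 pg/mL final for 18 hours at 37 degrees C. Per-cell GFP summed per well was normalised to unstimulated and stimulated DMSO controls before curve fitting.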
ATXN2 expr inh = ATXN2 expression inhibition; HEK-293 ATXN2-luciferase reporter, luminescence, 24 h; Potency, µM (doses to about 57 µM), for the others: top-dose activity change, negative = inhibition, actives largely listed as inhibitors; 360,000 compounds, 0.72% hits; AID 1745845; further: on the % scale 0 is the no-effect control and ±100 the full control effect; nearly all actives have a fitted effect of over 55% in size
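qHTS (up to 57 uM final) was run with 24 h compound exposure of reporter cells at 37 °C. Each well was multiplexed: SteadyGlo luminescence measured ATXN2-luciferase expression after a fluorogenic Gly-Phe-AFC viability readout (25 uM final).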
HepG2 viability = kills HepG2 cells in TGF-b inhibitor counter-screen. HepG2 CAGA-GFP viability, ATP luminescence, 18 h. Potency, µM (doses to about 46.1 µM), inactives show top-dose activity change, negative = cytotoxicity, hits mostly cytotoxic. 410,000 compounds, 0.76% hits. AID 588856
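CellTiter-Glo luminescence gave cytotoxicity after 18 hours at 37 degrees C. The cells were HepG2 CAGA-GFP in 1% FBS DMEM, stimulated with 500 pg/mL TGF-beta after compound addition. %Activity was normalised to no-cell wells (complete cell-killing) and DMSO (no toxicity), and curves were fitted and classified.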
TDP1 cell CPT = growth inhibition of DT40 Tdp1-/-;hTDP1 cells with camptothecin (screen for TDP1 inhibitors) | chicken DT40 Tdp1-/-;hTDP1 cells + 20 nM CPT, ATP luminescence, 48 h | Potency, µM (series often up to 46.2 µM), for inactives: at the highest dose activity change, negative = growth inhibition, actives largely listed as inhibitors | 420,000 compounds, 12% hits; further: on the % scale 0 is the no-effect control and ±100 the full control effect; nearly all actives have a fitted effect of over 55% in size
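Chicken DT40 Tdp1-/- cells complemented with human TDP1, 400 cells/well, exposed to compounds plus 20 nM camptothecin for at least 48 h at 37 C; viability read as ATP content by CellTiter-Glo luminescence.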
S2 tox = viability counter-screen for ATXN expression inhibitors; Potency, µM (top dose mostly 56.7 µM), most hits filed as cytotoxic; S2 cells (HEK-293 line with an ATXN2-luciferase reporter) viability, CellTiter-Fluor protease fluorescence, 24 h; AID 651635; 400,000 compounds, 0.49% hits; further: nearly all actives have a fitted effect of over 40% in size
An asterisk follows results filed as active; i = inactive; ? = inconclusive; . = no result shown; [ ] = dose if it differs, or a comment. Rows were chosen to be rich in hits. Some 17% of all compounds tested hit in one or more screens of this group. The call rests on the fitted dose curve; in most records, active means well fitted curve in the direction sought with a large enough effect; inconclusive means small, poorly fitted or top-dose-only effect, or another doubt; inactive means no such curve, though single readings can be large; an effect the other way counts as inactive or inconclusive. Potency means the concentration at half of the fitted maximal effect.

SMILES	DT40 TDP1 no CPT	TGFb inhibitor	ATXN2 expr inh	HepG2 viability	TDP1 cell CPT	S2 tox
COc1cc2c(cc1OC)C(c1cc(-c3cc(Cl)ccc3Cl)oc1C)=NCC2	1µM*	1%	.	-27%	1.3µM*	.
O=C(Nc1ccccc1)Nc1ccc(Oc2cccnc2)nc1	16µM*	-20%	-1%	-19%	?	i
CC(C)CCN1CCN(Cc2ccoc2)CC1CCO (stereo not given)	6%	5%	-1%	3%	7%	i
COc1ccccc1NS(=O)(=O)c1cc(NC(=O)c2cc3ccccc3oc2=O)ccc1C	?	-9%	-17%	1%	?	i
CCCCN(C)S(=O)(=O)c1cc(-c2nnc3c4ccccc4c(C)nn23)ccc1C	7.3µM*	157%	-7%	147%	3.7µM*	i
CN1CCN(c2ncc3nc(-c4cccs4)c(=O)n(Cc4cccs4)c3n2)CC1	?	.	.	.	18µM*	.
Cc1cc(-n2c(SCc3ccccc3F)nc3n[nH]c(C)c3c2=N)ccc1Cl	?	-21%	-18%	-28%	?	i
CC(C)(C)c1nnc(N/N=C/c2ccccc2O)n(N)c1=O	1µM*	-2%	?	-21%	0.65µM*	i
CCOC(=O)C1(C)CCCN1C(=O)c1ccc(Cl)nc1 (stereo not given)	11%	-1%	2%	-6%	0%	i
O=C(NC1C2CCCC1CN(C1CC1)C2)c1ccc(Cl)cc1 (stereo not given)	29µM*	1%	.	-1%	?	i
CC1=C(C(N)=O)C(c2cccc(C)c2)n2nc(-c3ccc(Cl)cc3)nc2N1 (stereo not given)	?	-24%	.	-28%	21µM*	.
COc1cccc(OC)c1-c1cnc(NC(C)=O)cn1	1%	?	11%	-1%	-4%	?
O=C(Nc1cccc(O)c1)c1cc(-c2ccco2)on1	15µM*	17%	50%	4%	?	i
O=C(c1ccccc1)c1ccc(Oc2ccc([N+](=O)[O-])cc2[N+](=O)[O-])cc1	?	-26%	41%	-12%	?	i
O=C(NCCN1CCCCC1)Nc1cccc(C(F)(F)F)c1	-21%	-12%	-10%	-23%	3%	i
COc1ccc(N/C=C(\C#N)c2nc3ccccc3n2C)c(OC)c1	23µM*	?	-4%	-5%	?	i
CC(NC(=O)C(=O)Nc1c2c(nn1-c1ccc(F)cc1)CSC2)c1ccccc1 (stereo not given)	8.2µM*	0%	4%	-35%	-86%	i
Cc1ccc(C)c(S(=O)(=O)NCc2ccc(C(=O)N3CCN(c4ccccc4)CC3)cc2)c1	?	47%	-8%	-4%	?	i
Cn1c(=O)c2[nH]c(CN(Cc3ccccc3)Cc3ccccc3)nc2n(C)c1=O	15µM*	-2%	-17%	-11%	10µM*	?
Cc1cccc(NC(=O)Cc2csc(COc3cccc(C)c3)n2)c1	-21%	-24%	-2%	-38%	-22%	i
CCOC(=O)c1cnc2c(C)cc(C)cc2c1NCCN1CCOCC1	16µM*	-3%	?	-4%	18µM*	i
CCOc1ccc(CCN2C(=O)C(=O)N([C@@H](CC(C)C)CN3CCC[C@H]3CN3C(=O)C(=O)NC[C@@H]3Cc3ccccc3)C[C@@H]2Cc2ccccc2)cc1	16µM*	.	?	.	16µM*	.
